Active and inactive are the calls of the source.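 Rule for the calls, unless noted: active = inhibition of the reporter signal at or above 50%; inactive = inhibition below 50%.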
Assays:
[1] = inhibitors of TNFa-induced NFkB p65 translocation, primary screen, imaging, HUVEC, MLSMR starter and 10KST1 sets (AID 438;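 active = inhibition above 20% together with a positive visual image hit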;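 note: compound added about 3h40 before a 20 min TNFalpha stimulation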;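 for inhibition: signal is the nuclear over cytoplasmic p65 intensity ratio per well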); details: HUVEC TNFa-induced p65 nuclear translocation; cell count: measured here: nuclei count (cytotoxicity indicator), at 2.08 µM; inhibition: at 2 µM, stronger effect = higher value, 0% TNFa-plus-vehicle, 100% no-TNFa wells
[2] = reduction of polyQ htt aggregates in cells – imaging, exon1htt(103Q)mCFP cells, high-content imaging, primary screen (AID 483;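 active = visual image review flags a hit and inhibition of aggregation exceeds 20%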;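 note: compound exposure lasted 3 days before fixation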;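 for nuclei count: percent of the per-plate median nuclei count of sample wells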); details: exon1htt(103Q)mCFP cell line, aggregate imaging, at 2 µM; inhibition of aggregation: stronger effect = higher value; nuclei count: measured here: cell count, toxicity
[3] = endothelial E-selectin expression blockers – imaging, HUVEC, immunofluorescence, MLSMR starter and 10KST1 sets, primary screen (AID 487;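 active = visually confirmed hit in the image check and inhibition above 20%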;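 for inhibition: signal is fraction of cell area covered by stained E-selectin grains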;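 for nuclei count: 100% = median nuclei count of all wells on the same plate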); details: HUVEC TNFalpha-induced E-selectin immunofluorescence imaging, at 2 µM; inhibition: stronger effect = higher value; nuclei count: measured here: cell number, toxicity
[4] = target: Voltage-gated potassium channel subunit beta-2 (Rattus norvegicus) (UniProt P62483); experiment: inhibitors of rat Kvbeta2 reductase activity – biochemical, NADPH fluorescence, primary screen (AID 622;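 active = fluorescence slope higher than the sample average by over 3 SD, cut at about -0.22 in these data, passing the limit was not always enough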;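 note: slope of raw intensity against log time taken from 70 to 1610 s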); details: recombinant KvBeta, 4-cyanobenzaldehyde reduction, at 10 µM, stronger effect = higher value
[5] = target: Voltage-gated potassium channel subunit beta-2 (Rattus norvegicus) (UniProt P62483); experiment: enhancers of rat Kvbeta2 NADPH turnover – biochemical, NADPH fluorescence, primary screen (AID 623;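 active = NADPH fluorescence slope more negative than the mean of all samples by about 3 SD, 99.7% confidence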;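 note: fluorescence intensity change per second fitted from 20 to 320 s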); details: Recombinant KvBeta, NADPH fluorescence decrease slope, 10 min; at 10 µM; stronger effect = lower value
[6] = target: Alpha-2C adrenergic receptor (Homo sapiens) (UniProt P18825); experiment: compounds altering alpha2C-coupled GIRK flux – cell-based, HEK293 alpha2C/GIRK1/2, thallium flux, primary screen (AID 624;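 active = fluorescence slope after compound addition differing from the mean of all screened samples at 99.7% confidence, in either direction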;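 note: slope of fluorescence ratio to pre-addition baseline per second over 15 to 24 s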); details: thallium flux BTC fluorescence, at 10 µM, actives lie on both sides
[7] = blockers of RIG-like receptor reporter activation – cell-based, Sendai virus stimulus, luciferase, 10K MLSCN set, TLR/RLR signaling modifier project, primary screen (AID 602276;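 active = inhibition at or above 50% at 10 µM; inactive = inhibition below 50%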;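 note: firefly luciferase from ISG56 promoter only with Renilla not read in this screen; 0% = Sendai virus plus DMSO and 100% = medium plus DMSO without virus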); details: HEK293 RL24 IRF3 luciferase reporter, at 10 µM, stronger effect = higher value
[8] = TLR3 IRF3 reporter activation blockers – cell-based, poly I:C stimulus, luciferase, 10K MLSCN set, primary screen (AID 602277); details: HEK293-TLR3 RL24 IRF3 luciferase reporter, at 10 µM, stronger effect = higher value

Voltage-gated potassium channel subunit beta-2 (Rattus norvegicus), sequence (P62483 whole entry, looked up): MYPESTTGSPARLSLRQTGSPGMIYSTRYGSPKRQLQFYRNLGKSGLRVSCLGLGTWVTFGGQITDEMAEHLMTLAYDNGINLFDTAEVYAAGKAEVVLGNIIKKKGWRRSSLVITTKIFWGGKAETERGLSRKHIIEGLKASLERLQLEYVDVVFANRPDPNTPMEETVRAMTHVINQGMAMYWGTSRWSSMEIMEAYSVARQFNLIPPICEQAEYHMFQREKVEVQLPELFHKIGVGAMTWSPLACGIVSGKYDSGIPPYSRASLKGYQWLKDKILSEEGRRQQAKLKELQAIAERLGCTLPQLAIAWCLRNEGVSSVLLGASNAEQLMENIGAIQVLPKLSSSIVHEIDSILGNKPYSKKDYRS
Alpha-2C adrenergic receptor (Homo sapiens), sequence (P18825 whole entry, looked up): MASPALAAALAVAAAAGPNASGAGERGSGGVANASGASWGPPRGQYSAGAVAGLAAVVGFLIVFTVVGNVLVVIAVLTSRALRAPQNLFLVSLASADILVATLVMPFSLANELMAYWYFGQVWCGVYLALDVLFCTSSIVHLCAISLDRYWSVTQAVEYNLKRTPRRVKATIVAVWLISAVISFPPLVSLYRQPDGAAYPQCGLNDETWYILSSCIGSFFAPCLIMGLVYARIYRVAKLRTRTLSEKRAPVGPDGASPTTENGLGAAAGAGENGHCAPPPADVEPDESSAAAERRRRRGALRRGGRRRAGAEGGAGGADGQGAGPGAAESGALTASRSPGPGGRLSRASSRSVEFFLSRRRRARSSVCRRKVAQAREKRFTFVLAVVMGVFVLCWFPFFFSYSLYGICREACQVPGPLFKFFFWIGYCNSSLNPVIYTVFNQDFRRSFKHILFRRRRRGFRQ

| SMILES | cell count [1] | inhibition [1] | inhibition of aggregation [2] | nuclei count [2] | inhibition [3] | nuclei count [3] | fluorescence slope [4] | NADPH fluorescence slope [5] | slope [6] | inhibition [7] | inhibition [8] |
| --- | --- | --- | --- | --- | --- | --- | --- | --- | --- | --- | --- |
| COc1cccc(CN2CCN(C(=O)CC(C)C)CC2)c1 | 448 | 2.2% (inactive) | -3.8% (inactive) | 118% | -45.8% (inactive) | 132% | -0.241 (inactive) | 2.2e-06 (inactive) | 0.00544 (inactive) | 10.5% (inactive) | 4.9% (inactive) |
| CC(C)OC(=O)CSc1nnc(-c2ccc(C(C)(C)C)cc2)n1N | 396 | -2.3% (inactive) | 4.2% (inactive) | 80.6% | -158% (inactive) | 210% | -0.469 (inactive) | -3.9e-05 (inactive) | 0.00343 (inactive) | 1.32% (inactive) | 14% (inactive) |
| CCCNC(=O)CS(=O)(=O)Cc1nc(-c2cccc(OC)c2)oc1C | 781 | 3.5% (inactive) | 12.5% (inactive) | 99.7% | -52% (inactive) | 127% | -0.543 (inactive) | 4.4e-05 (inactive) | 0.007 (inactive) | 9.03% (inactive) | -7.6% (inactive) |
| COCCCNC(=O)CSc1ccc(Cl)cc1 | 378 | -1.8% (inactive) | -3.3% (inactive) | 93.9% | 10.2% (inactive) | 80% | -0.377 (inactive) | -5e-05 (inactive) | 0.00511 (inactive) | 1.1% (inactive) | 10.8% (inactive) |
| COc1cc(C2N3CC4(C)CN2CC(C)(C3)C4)ccc1O (centres undefined) | 309 | -4.3% (inactive) | 15.8% (inactive) | 74.7% | -33.6% (inactive) | 100% | -0.345 (inactive) | -5.2e-07 (inactive) | 0.0063 (inactive) | 0.715% (inactive) | 25.8% (inactive) |
| CCN(CC)CCOC(=O)c1ccc(NC(=O)COc2cc(=O)n(CC)c3ccccc23)cc1 | 386 | 6.7% (inactive) | -6.9% (inactive) | 108% | -26.7% (inactive) | 117% | -0.514 (inactive) | 4.9e-05 (inactive) | 0.00772 (inactive) | -1.28% (inactive) | -7.01% (inactive) |
| COc1cccc(/C=N/n2cnnc2)c1OCc1ccccc1 | 473 | -2.6% (inactive) | -7% (inactive) | 104% | 2.5% (inactive) | 109% | -0.448 (inactive) | 1.1e-05 (inactive) | 0.00389 (inactive) | 20.5% (inactive) | 12.5% (inactive) |
| C=CCSc1n[nH]c(-c2ccc(OC)cc2)n1 | 244 | 17.3% (inactive) | -8.3% (inactive) | 89.5% | -73.2% (inactive) | 103% | -0.417 (inactive) | -9.3e-05 (inactive) | 0.00611 (inactive) | -90.7% (inactive) | -168% (inactive) |
| CC(C)CC(c1nnnn1CC1CCCO1)N1CCN(Cc2ccc3c(c2)OCO3)CC1 (centres undefined) | 474 | 1% (inactive) | -18.9% (inactive) | 129% | -21.2% (inactive) | 111% | -0.472 (inactive) | -3.8e-05 (inactive) | 0.00652 (inactive) | -28.6% (inactive) | 25% (inactive) |
| O=C1CCCC2=C1C1(CCCC1)N=C(Nc1nc3ccccc3s1)N2 | 687 | -4.4% (inactive) | -42.8% (inactive) | 139% | -39.4% (inactive) | 117% | -0.257 (inactive) | -9.3e-06 (inactive) | 0.00377 (inactive) | 10.1% (inactive) | 2.82% (inactive) |
| Nc1c(S(=O)(=O)c2cccs2)c2nc3ccccc3nc2n1CC1CCCO1 (centres undefined) | 667 | -7.3% (inactive) | -6% (inactive) | 117% | -71.1% (inactive) | 141% | -0.0861 (active) | 2.8e-06 (inactive) | 0.00409 (inactive) | 10.7% (inactive) | 35.1% (inactive) |
| CCCS(=O)(=O)N1CCCC(C(=O)NC(C)c2ccc3c(c2)OCCO3)C1 (centres undefined) | 719 | -10.9% (inactive) | 0.2% (inactive) | 101% | -26.6% (inactive) | 100% | -0.475 (inactive) | 1.2e-05 (inactive) | 0.00535 (inactive) | 9.72% (inactive) | 13.6% (inactive) |
| Cc1nn(C(=O)c2ccc3c(c2)OCO3)c(N)c1-c1ccccc1 | 581 | 5.1% (inactive) | 11.7% (inactive) | 91.3% | -19.8% (inactive) | 106% | -0.451 (inactive) | 1.4e-05 (inactive) | 0.00618 (inactive) | -23.3% (inactive) | -108% (inactive) |
| CC(C)(NC(=O)N1CCCC1)c1cccc(C(C)(C)NC(=O)N2CCCC2)c1 | 366 | -1.8% (inactive) | 34.8% (active) | 92.3% | 21.6% (inactive) | 83.8% | -0.381 (inactive) | 3e-05 (inactive) | 0.00445 (inactive) | 11.4% (inactive) | 30.1% (inactive) |

Source: PubChem BioAssay
